Screens as filed in PubChem BioAssay.
dFosB activator = enhances mouse delta FosB homodimer DNA binding; purified delta FosB, TAMRA-CDK5 oligo fluorescence polarization; percent of positive-control signal above neutral wells; activation, % at 25 µM; 340,000 compounds, 0.99% hits; P13346;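 active means mean activation above about 17%, with every replicate also reaching it, limit read from the data, passing the limit was not always enough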
MEKK2 WT-MEK5 = raises or lowers MEK5 binding to wildtype human MEKK2 PB1 domain; binding response (% of control), % at 10 µM; 290,000 compounds, 1.1% hits; Q9Y2U5; bead flow cytometry, Alexa488-MEK5 binding to MEKK2 WT; actives lie on both sides; in the data active means binding response below about 67% or above about 130%
DNA FID counter = fluorescent intercalator displacement, NS3 helicase counter-screen | inhibition, % at 7.9 µM | 290,000 compounds, 0.17% hits | DNA fluorescent intercalator displacement, fluorescence | AID 1845; in the data active means inhibition above about 37%;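 further: 0% = vehicle and 100% = reference compound; higher means more ethidium bromide displaced from hairpin DNA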
MEKK2 mut-MEK5 = signal of MEK5 binding to mutant human MEKK2 PB1 domain; bead flow cytometry, Alexa488-MEK5 binding to MEKK2 mutant; percent response, % at 10 µM; 290,000 compounds, 0.35% hits; AID 1530; in the data active means percent response above about 24%, passing the limit was not always enough
MEKK3 PB1 HTS = modulators (inhibitors or enhancers) of MEK5 binding to human MEKK3 PB1 domain. binding response (% of control), % at 10 µM. bead-based flow cytometry, Alexa488-MEK5 binding to MEKK3; actives lie on both sides; 0 = blocked by unlabeled MEK5, 100 = vehicle. 290,000 compounds, 1.4% hits;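 active means binding response more than 3 SD above or below the average of its plate-row segment, actives on both sides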;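 further: Alexa488 bead fluorescence after subtracting the streptavidin-only scavenger bead signal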
Target sequence (Q99759 whole entry, looked up, the tested form may be a part): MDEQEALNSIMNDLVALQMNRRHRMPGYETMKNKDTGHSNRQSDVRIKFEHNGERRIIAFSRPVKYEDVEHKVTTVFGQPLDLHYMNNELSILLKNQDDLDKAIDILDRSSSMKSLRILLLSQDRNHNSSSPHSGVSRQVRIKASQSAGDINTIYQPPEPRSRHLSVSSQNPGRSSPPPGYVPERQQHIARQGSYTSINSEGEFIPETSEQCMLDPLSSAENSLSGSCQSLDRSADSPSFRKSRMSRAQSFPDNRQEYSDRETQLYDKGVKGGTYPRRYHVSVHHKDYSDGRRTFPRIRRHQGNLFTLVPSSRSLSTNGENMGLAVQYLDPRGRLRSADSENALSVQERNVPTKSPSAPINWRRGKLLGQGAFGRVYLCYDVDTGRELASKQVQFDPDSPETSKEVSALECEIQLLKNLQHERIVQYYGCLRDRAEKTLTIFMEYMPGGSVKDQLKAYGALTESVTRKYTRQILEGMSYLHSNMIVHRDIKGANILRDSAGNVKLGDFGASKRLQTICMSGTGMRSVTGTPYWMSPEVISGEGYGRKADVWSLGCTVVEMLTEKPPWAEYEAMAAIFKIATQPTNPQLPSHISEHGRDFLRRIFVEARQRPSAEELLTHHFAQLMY
MEKK2wt confirm = raises or lowers MEK5 binding to wildtype human MEKK2, retest | shares compounds with MEKK3 PB1 HTS | bead flow cytometry, Alexa488-MEK5 binding to MEKK2 WT; actives lie on both sides | binding response (% of control), % at 10 µM | 5,900 compounds, 2.4% hits; in the data active means binding response below about 16% or above about 210%; inactive means in between
MEKK2mut-MEK5 = signal of MEK5 binding to mutant human MEKK2, retest; shares compounds with MEKK3 PB1 HTS; bead flow cytometry, Alexa488-MEK5 binding to MEKK2 mutant; percent response, % at 10 µM; 5,900 compounds, 2% hits; AID 1893; in the data active means percent response mostly above about 71%, no sharp cut-off; inactive means mostly below about 38%;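 further: higher means compound restores mutant binding toward wildtype level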
MEKK3 confirm = MEKK3-MEK5 PB1 inhibition, single concentration confirmation | shares compounds with MEKK3 PB1 HTS | bead flow cytometry, Alexa488-MEK5 binding to MEKK3; stronger effect = lower value | binding response (% of control), % at 10 µM | 5,900 compounds, 1.8% hits | AID 1894;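 active means binding response below 72% of control, or above a set upper limit, though filed actives all read lower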;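 further: 100% = DMSO only wells and 0% = binding blocked by excess unlabeled MEK5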
The depositor's hits bear a star; · = not tested or not shown; [ ] = another dose, or the depositor's remark. Hits are enriched below; roughly 2.9% of the tested compounds scored in any of these assays.

SMILES	dFosB activator	MEKK2 WT-MEK5	DNA FID counter	MEKK2 mut-MEK5	MEKK3 PB1 HTS	MEKK2wt confirm	MEKK2mut-MEK5	MEKK3 confirm
O=C(COC(=O)c1ccc(Br)c(S(=O)(=O)N2CCOCC2)c1)NC1CC1	-0.4	·	·	·	·	·	·	·
O=C(Nc1ccc(S(=O)(=O)NC2=NCCCCC2)cc1)c1ccc2ccccc2n1	-5.1	91.0	-3.2	-6.0	98.0	·	·	·
Brc1ccc(C2=Nc3cccc4cccc(c34)N2)o1	22.8*	109.0	3.5	2.0	142.0*	99.0	3.0	98.0
CCCn1c(O)c(C=Nc2ccccc2)sc1=S	6.2	82.0	-2.2	-7.0	100.0	·	·	·
OCCCCNCc1ccc(OCc2ccccc2Cl)cc1	-9.4	163.0*	20.0	27.0*	101.0	170.0	41.0	111.0
Cc1ccc2nc(-c3cccc(N)c3)[nH]c2c1	5.1	97.0	4.3	13.0	106.0	·	·	·
CCOC(=O)COc1ccc(C(=O)Nc2cccc(Cl)c2C)cc1	-10.4	100.0	-7.4	0.0	96.0	·	·	·
CCCN1C(=O)/C(=C\C=C2/Sc3ccccc3N2CC)SC1=S	·	7.0*[inhibitor]	3.4	-26.0	37.0*[inhibitor]	30.0	-28.0	71.0*
Cc1ccc(Cl)cc1NC(=S)N(CCCN1CCN(C)CC1)Cc1ccco1	5.0	98.0	13.7	-3.0	99.0	·	·	·
O=S(=O)(c1ccccc1)N1CCN(C(=S)Nc2ccccc2)CC1	0.3	109.0	-12.9	4.0	103.0	·	·	·
CCCn1c(SCC(=O)c2c[nH]c3ccccc23)nnc1-c1ccncc1	-9.0	75.0	-12.4	3.0	71.0*[inhibitor]	98.0	-5.0	96.0
CCCN1C(=O)/C(=C\C=C2\N(CC)c3ccccc3C2(C)C)SC1=S	-99.4	186.0*	-2.8	174.0*	66.0	82.0	-14.0	90.0
CN(C)c1ccc(O)c2c1CC1CC3C(N(C)C)C(=O)C(C(N)=O)=C(O)[C@@]3(O)C(=O)C1=C2O (stereo partly specified)	2.0	111.0	·	6.0	109.0	·	·	·
CCn1cc(CN2CCC(C(=O)Nc3cccc(-c4cccc(OC)c4)c3)CC2)cn1	-6.8	102.0	7.1	2.0	98.0	·	·	·
CCOc1ccc(NC(=O)CSc2nnc(CCNC(=O)c3ccc(OC)cc3)n2C)cc1	-6.8	104.0	-25.6	10.0	102.0	·	·	·
CS(=O)(=O)c1ccc(Cl)c(NC(=O)COC(=O)c2c(Cl)cccc2Cl)c1	-13.2	105.0	-22.7	-3.0	99.0	·	·	·
Cc1ccc(CNC(=O)CN2C(C)CCCC2C)cc1 (stereo unspecified)	3.6	62.0*[inhibitor]	-4.2	-15.0	56.0*[inhibitor]	104.0	4.0	102.0
COC(=O)C(C(=O)OC)C(CC(=O)c1ccc(Br)cc1)c1ccccc1 (stereo unspecified)	-4.4	·	·	·	·	·	·	·
COc1ccc(/C=N\NC(=O)c2cc3c(ccc4ccccc43)o2)cc1O	0.5	101.0	-27.4	-1.0	103.0	·	·	·
Cc1ccc(S(=O)(=O)N(CC(=O)N=Nc2c(O)[nH]c3ccccc23)c2cccc(C)c2)cc1	-2.4	102.0	-4.2	0.0	150.0*	95.0	-6.0	102.0
COc1ccc(C2c3ccc4ccccc4c3Oc3ncn(CCN4CCOCC4)c(=N)c32)cc1 (stereo unspecified)	1.0	179.0*	0.3	24.0	108.0	172.0	42.0	112.0
CNc1snc(C)c1C(=O)OC(C)C(=O)Nc1ccc(F)cc1 (stereo unspecified)	-5.3	·	·	·	·	·	·	·
COc1ccc(Cl)cc1NC(=O)NC1CCCCC1	4.5	91.0	-2.8	-13.0	81.0*[inhibitor]	93.0	-4.0	96.0
C#CCOCCOCCOCCNc1nc(N2CCN(C(=O)[C@H](CCC(=O)O)n3cc(C(N)CO)nn3)CC2)nc(N2CCN(C(=O)[C@H](Cc3cc4ccccc4[nH]3)n3cc(C(N)[C@H](C)CC)nn3)CC2)n1 (stereo partly specified)	1.3	156.0*	17.7	27.0	103.0	275.0*	110.0*	114.0
